# Inconclusive results are not listed. Activity calls are given as the source filed them. The calls were made as follows: active = hit-call score of the fitted dose curve at least 0.9, where 1 is the maximum; inconclusive = response in the unintended direction; inactive = score below 0.9.
# Biological target: human Retinoid X Receptor beta (RXRb), RXRB (gene 6257) (UniProt P28702)
# Test: ATG_RXRb_TRANS: Attagene TRANS-FACTORIAL HepG2 Assay for human Retinoid X Receptor beta (RXRb) (AID 2283013)
# Procedure: ATG_TRANS is a cell-based, multiplexed-readout assay that uses HepG2, a human liver cell line, with measurements taken at 24 hours after chemical dosing in a 24-well plate.ATG_RXRb_TRANS is one of 30 assay component(s) measured or calculated from the ATG_TRANS assay. It is designed to make measurements of mRNA induction, a form of inducible reporter, as detected with fluorescence intensity signals by Reverse transcription polymerase chain reaction (RT-PCR) and Capillary electrophoresis technology.Data from the assay component ATG_RXRb_TRANS was analyzed into 1 assay endpoint. This assay endpoint, ATG_RXRb_TRANS, was analyzed in the positive analysis fitting direction relative to DMSO as the negative control and baseline of activity. Using a type of inducible reporter, measures of mRNA for gain-of-signal activity can be used to understand the reporter gene at the transcription factor-level as they relate to the gene RXRB. Furthermore, this assay endpoint can be referred to as a primary readout, because this assay has produced multiple assay endpoints where this one serves a reporter gene function. To generalize the intended target to other relatable targets, this assay endpoint is annotated to the nuclear receptor intended target family, where the subfamily is non-steroidal.
# Human liver HepG2 cells are transiently transfected with multiple reporter transcription units (MRTUs) in 6-well plates using FuGene 6 reagent (Roche; 3 ml FuGene/1 mg DNA). The MRTU constructs are regulated by a cis-regulating element (promoter). […] A major difference between the CIS and TRANS system is that in CIS activities of endogenous TFs are measured, whereas the TRANS assay evaluates changes in activities of exogenous, chimeric NR-Gal4 proteins. […] At the end of 24 hour incubation, total RNA was isolated using TriZol reagent (Invitrogen). The isolated RNA is then reverse-transcribed using oligo(dT) primer and Mo-MLV reverse transcriptase (Invitrogen) with DNAse I (Ambion) treatment for 30 min. The one-tenth of the produced cDNA was amplified by PCR using Taq DNA polymerase (Invitrogen) and two reporter sequence-specific primers. The PCR products were fluorescently labeled by primer extension with 6-arboxyfluorescein (6-FAM) 5'-labeled reporter sequence-specific primer (2 min at 95 C, 20 s at 68 C and 10 min at 72 C) and these products were digested with 5U of HpaI (New England Biolabs) for 2h at 37 C. The fragments were purified using Qiaquick PCR columns (Qiagen), analyzed on an ABI 3130xL genetic analyzer (Applied Biosystems) with peak positions identified by using a set of X-rhodamine (ROX)-labeled MapMarker1000 molecular weight standards (BioVentures). The raw capillary electrophoresis data was processed using Attagraph software (Attagene).
# Sequence of human Retinoid X Receptor beta (RXRb), RXRB (gene 6257) (P28702 whole entry, looked up): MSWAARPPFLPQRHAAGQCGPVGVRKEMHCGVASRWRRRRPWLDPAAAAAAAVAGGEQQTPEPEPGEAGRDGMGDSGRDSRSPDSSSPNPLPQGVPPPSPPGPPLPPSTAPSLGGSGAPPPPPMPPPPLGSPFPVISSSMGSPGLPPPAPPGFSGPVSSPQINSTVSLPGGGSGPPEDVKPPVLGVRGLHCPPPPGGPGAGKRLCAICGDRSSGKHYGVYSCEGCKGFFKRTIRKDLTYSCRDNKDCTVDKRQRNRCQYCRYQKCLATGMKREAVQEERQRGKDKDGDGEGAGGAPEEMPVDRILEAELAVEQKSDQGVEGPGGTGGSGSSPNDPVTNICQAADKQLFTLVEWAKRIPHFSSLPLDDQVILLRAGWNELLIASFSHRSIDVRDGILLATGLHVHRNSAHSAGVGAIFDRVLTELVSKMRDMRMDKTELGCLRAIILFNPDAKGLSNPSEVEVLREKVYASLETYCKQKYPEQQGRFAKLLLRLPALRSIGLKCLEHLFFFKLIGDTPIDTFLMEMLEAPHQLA
Structure (SMILES),outcome,AC50
CC1CCCC1.[C-]#[O+].[C-]#[O+].[C-]#[O+].[Mn],inactive,
O=C(O)CCl,inactive,
Cc1ccc(N(SC(F)(Cl)Cl)S(=O)(=O)N(C)C)cc1,inactive,
C=COCCCl,inactive,
O=C(CCl)c1ccccc1,,33.4 µM (active)
CCCOC(=O)c1ccccc1C(=O)OCCC,,76.1 µM (active)
O=C(NC(=O)c1c(F)cccc1F)Nc1ccc(Oc2ccc(C(F)(F)F)cc2Cl)cc1F,inactive,
CC(C)(C)C(=O)CCl,inactive,
Nc1ccc(Cl)c(Cl)c1,inactive,
CC(Cc1ccc(C(C)(C)C)cc1)CN1C[C@@H](C)O[C@@H](C)C1 (stereo not given in full),inactive,
N#CC(c1ccccc1)c1ccccc1,,49.1 µM (active)
O=[N+]([O-])C=Cc1ccccc1,inactive,
CCC1CCC(=O)O1 (stereo not given),inactive,
C=CC(=O)OCC(CC)CCCC (stereo not given),inactive,
Nc1ccc(-c2ccc(N)c(N)c2)cc1N,inactive,
CC(C)(O)C#N,,78.5 µM (active)
NNc1ccccc1,inactive,
C[N+](C)(C)CC(=O)[O-],inactive,
O=C(O)c1cc[c]([Hg][Cl])cc1,,53.8 µM (active)
C#CC1(O)CCCCC1,inactive,

Structure (SMILES),outcome,AC50
CC(C)[C@@H](C(=O)O[C@@H](C#N)c1cccc(Oc2ccccc2)c1)c1ccc(Cl)cc1,inactive,
ClCC(Cl)Cl,inactive,
CC1(C)[C@H](C(=O)O[C@H](C#N)c2cccc(Oc3ccccc3)c2)[C@@H]1C=C(Br)Br,inactive,
O=c1c2ccccc2c(=O)c2c1cc(Cl)c1[nH]c3c([nH]c12)c(Cl)cc1c(=O)c2ccccc2c(=O)c13,,138 µM (active)
CCc1cccc(C)c1N(C(=O)CCl)[C@@H](C)COC,inactive,
CCN(CC)C(=S)S,inactive,
N#CCCCl,inactive,
COc1cc(OC)c(OC)cc1C=O,inactive,
CC(C)CCCCCCCOP(=O)(Oc1ccccc1)Oc1ccccc1,inactive,
Cc1ccc(C)c2ccccc12,,83.3 µM (active)
O=C1Nc2ccc(Cl)cc2C(c2ccccc2)=NC1O (stereo not given),inactive,
Clc1ccc(-c2ccccc2)cc1,inactive,
C=CC(=O)OC,inactive,
CC(C)c1ccc(O)cc1,,74.9 µM (active)
CCC(Br)(CC)C(=O)NC(N)=O,inactive,
COC(C)(C)CCC[C@H](C)C/C=C/C(C)=C/C(=O)OC(C)C,inactive,
O=S(=O)(O)O,inactive,
O=P(O)(Oc1ccccc1)Oc1ccccc1,inactive,
O=[N+]([O-])c1cc([N+](=O)[O-])c2ccccc2c1,inactive,
Nc1ccc([N+](=O)[O-])cc1N,inactive,

# — PubChem BioAssay (EPA / NIEHS)
